# Assay outcomes as filed in PubChem BioAssay.
# CYP2C9 inh = blocks human cytochrome P450 2C9 | P11712 | CYP2C9 Supersomes, luciferin-H conversion, luminescence | inhibition, % at 5 µM | 20% of 96,000 active;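 active = blocking of liver enzyme CYP2C9 beyond about 50% at 5 µM, limit read from the data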
# CYP2C9 activ = CYP2C9 (human) activation | recombinant CYP2C9, luciferin-H conversion, luminescence; active compounds read high; factor 1 = untreated enzyme, 0 = blocked | activation factor at 5 µM | 1.4% of 96,000 active | AID 1024;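 active = activation factor of 2 or more for CYP2C9 at a 5 µM dose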;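 note: 0 = sulfaphenazole-blocked wells and 1 = vehicle-only wells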
# CYP2C19 act = increases human CYP2C19 enzyme activity; P33261; recombinant CYP2C19, luciferin-H EGE luminescence; active compounds read high; 0 = fully inhibited enzyme, 1 = untreated enzyme; activation factor at 5 µM; 96,000 tested, under 10 active; AID 1025;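 active = activation factor of at least 2 at 5 µM in the primary screen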;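 note: 0 = wells with 2.5 mM tranylcypromine and 1 = vehicle-only wells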
# Target sequence (P33261 whole entry, looked up): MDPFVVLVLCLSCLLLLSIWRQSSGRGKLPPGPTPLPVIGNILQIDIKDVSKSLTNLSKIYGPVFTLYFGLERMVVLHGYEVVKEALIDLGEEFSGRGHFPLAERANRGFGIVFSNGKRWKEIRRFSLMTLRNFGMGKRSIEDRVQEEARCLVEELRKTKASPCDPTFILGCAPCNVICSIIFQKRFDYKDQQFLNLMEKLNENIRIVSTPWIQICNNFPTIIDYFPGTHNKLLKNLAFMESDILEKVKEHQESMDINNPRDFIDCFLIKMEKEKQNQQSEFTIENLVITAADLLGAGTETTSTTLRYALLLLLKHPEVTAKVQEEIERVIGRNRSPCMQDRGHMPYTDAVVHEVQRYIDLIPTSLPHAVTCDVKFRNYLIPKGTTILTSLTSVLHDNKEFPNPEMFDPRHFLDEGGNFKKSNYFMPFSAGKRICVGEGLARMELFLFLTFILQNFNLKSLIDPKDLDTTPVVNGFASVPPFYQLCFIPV
# CYP2C19 inhib = inhibitors of human CYP2C19. inhibition, % at 5 µM. AID 778. P33261. CYP2C19 Supersomes, luciferin-H EGE luminescence, 30 min. 21% of 96,000 active;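 active = CYP2C19 inhibition above a set limit at 5 µM in the primary screen, cut at about 50% in these data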;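 note: plate controls were negative control wells for no effect and 2.5 mM tranylcypromine positive control for full effect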
# An asterisk follows results filed as active. This is a sample that favours compounds with a hit; in the whole collection about 31% have one here.
SMILES,CYP2C9 inh,CYP2C9 activ,CYP2C19 act,CYP2C19 inhib
O=C1OCCC1Sc1nnc(-c2ccccc2)o1 (configuration not stated),2,1,0.6,39
Nc1cccc(-n2nncc2-c2ccccc2)c1,0,1,0.7,31
CCOC(=O)c1sc(C)c2c(=O)n(CCc3ccccc3)nnc12,-1,1,1.1,-8
Cc1nn(C(C)(C)C)c(OC(=O)C2CCCC2)c1S(=O)(=O)c1ccccc1,49,0.5,1,-4
COC(=O)CSc1[nH]c(=O)cc(C)c1C#N,2,1,1.1,-11
COc1ccc2cc(C(c3nnnn3CC3CCCO3)N3CCOCC3)c(=O)[nH]c2c1 (configuration not stated),2,1,1,-4
O=C(Nc1nc(N2C(=O)c3ccccc3C2=O)n(-c2ccccc2)n1)c1ccc(Cl)cc1,15,0.8,0.9,12
CCOC(=O)N1CCC(NC(=O)c2ccc(CS(=O)(=O)c3ccccc3C)o2)CC1,77*,0.2,1.1,-9
CCc1c(C)nc(SCC(=O)CC(=O)OC(C)C)c(C#N)c1C,36,0.6,0.2,77*
CCc1nnc(NC(=O)C2CCCN2S(=O)(=O)c2ccc(F)cc2)s1 (configuration not stated),86*,0.1,0.2,76*
CC(=O)OC1=C(C#N)Cn2ccc3cccc1c32,-14,1.1,0.9,11
Cc1nnc(-c2cnn(-c3ccccc3)c2N)n1Cc1ccc(F)cc1,20,0.8,0.6,44
Cc1[nH]c2ccccc2c1/C=N/n1cnnc1,20,0.8,0.5,46
COc1ccc(S(=O)(=O)N2CCc3ccccc32)cc1C(=O)OCc1nnc(-c2ccccc2)o1,99*,0,0.1,88*
O=C(c1ccc(Br)s1)N1CCCC1,-18,1.2,0.7,34
c1ccc(CC2CCN(Cc3nc(-c4ccccc4)no3)CC2)cc1,10,0.9,0.9,14
CCCCCCOC(=O)c1ccc(OC(=O)c2cccnc2)cc1,86*,0.1,0.3,72*
CC(C)(C)NC(=O)CN(C(=O)C1CSC(=O)C1)c1ccc2c(c1)OCCO2 (configuration not stated),-23,1.2,1.1,-7
COc1cccc(C2C(C(=O)c3sc(C)nc3C)=C(O)C(=O)N2CCN(C)C)c1OC (configuration not stated),-5,1.1,1,2
O=C(C1CCN(S(=O)(=O)c2ccc(F)cc2)CC1)N1CCOCC1,-8,1.1,0.8,20
COc1ccccc1N(CC(=O)Nc1ccc2c(c1)OCO2)S(=O)(=O)c1ccccc1,100*,0,0.2,80*
CCCN(CCC)S(=O)(=O)c1ccc(C(=O)N2CCCc3ccccc32)cc1,86*,0.1,0.8,21
Cn1c(C(=O)NC2CCCC2)cc2c(=O)n(C)c3ccccc3c21,5,1,0.4,56*
O=C1CCc2cc(S(=O)(=O)N3CCC(C(=O)NC4CCCC4)CC3)ccc2N1,52*,0.5,0.9,15
CNc1nc(Sc2ccc(C)cc2)cc(C(F)(F)F)n1,7,0.9,1,-1
SMILES,CYP2C9 inh,CYP2C9 activ,CYP2C19 act,CYP2C19 inhib
Cc1ccc(Cl)cc1N1CCN(S(=O)(=O)c2ccc3c(c2)oc(=O)n3C)CC1,97*,0,0.9,12
CCN(CC(=O)Nc1ccccc1Br)Cc1nc2ccccc2c(=O)[nH]1,50,0.5,0.5,54*
CC1(C)Cc2noc(N)c2C(C)(C)N1OC(=O)c1scc2c1OCCO2,29,0.7,0.5,51*
CCCCn1c(N2CCC(Cc3ccccc3)CC2)nc2c1c(=O)[nH]c(=O)n2C,50,0.5,0.3,66*
Cc1ccc(NC(=O)Cn2nc(C(F)(F)F)c3c2CCC3)cc1,6,0.9,0.5,50*
CC(C)CC(C(=O)Oc1ccc2c3c(c(=O)oc2c1)CCC3)N1C(=O)c2ccccc2C1=O (configuration not stated),26,0.7,0.5,48
COc1cccc(OC)c1OCCCSc1nc(C)cc(=O)[nH]1,1,1,1,3
CC(=O)Nc1ccccc1NS(=O)(=O)c1ccc(Cl)cc1,45,0.6,0.1,91*
O=S(=O)(c1ccc2c(c1)oc1ccccc12)N1CCOCC1,-42,1.4,0.9,10
COC(=O)c1ccccc1NC(=O)C1CCCN(S(=O)(=O)c2ccccc2)C1 (configuration not stated),33,0.7,0.6,43
COc1cc(OC)cc(C(=O)NC2=NCCS2)c1,-2,1,1,-4
CCOc1cc(CNc2ccc(Br)cc2)cc(Br)c1OCC(=O)NC(C)(C)C,89*,0.1,0.8,21
Cc1ccc(-n2c(CNc3ccc(F)cc3)nnc2SCC(N)=O)cc1,15,0.9,0.9,10
Cc1nn(Cc2ccc(Cl)c(Cl)c2)c(C)c1NC(=O)c1cn(-c2ccccc2)nc1-c1ccccc1,90*,0.1,1,3
CC(C)(C)C(=O)N1CCCC1C(=O)O (configuration not stated),-18,1.2,1.1,-8
O=C(N/N=C/c1c[nH]c2ccccc12)c1ccn(Cc2ccc(Cl)cc2)n1,2,1,0.4,65*
Cc1ccc(N2C(N)=C(C#N)C(c3cccs3)C3=C2CC(C)(C)CC3=O)cc1 (configuration not stated),80*,0.2,0.6,42
CN(C)CCNC(=O)Nc1ccc(Cl)c(Cl)c1,22,0.8,0.5,48
Cn1c(=O)c2c3c(sc2n2c(SCC(N)=O)nnc12)CC(C(C)(C)C)CC3 (configuration not stated),14,0.9,0.4,58*
c1ccc(CCc2nn3c(-c4ccncc4)nnc3s2)cc1,54*,0.5,0.1,95*
O=C(Nc1ccccc1O)c1ccccc1O,63*,0.4,1.3,-34
C=CCn1c(CCC(=O)O)ccc1-c1ccccc1,70*,0.3,0.6,39
COc1ccc(-c2cc(C(F)(F)F)n3ncc(C(=O)NCC4CCCO4)c3n2)cc1 (configuration not stated),44,0.6,0.8,20
CCOC(=O)c1ccc2c(c1)nc(SCC(=O)c1ccco1)n2CC,69*,0.3,0.8,21
COC(=O)c1c(NC(=O)CC2SCC(C(=O)OC)NC2=O)sc2c1CCCC2 (configuration not stated),-124,2.2*,0.3,69*
SMILES,CYP2C9 inh,CYP2C9 activ,CYP2C19 act,CYP2C19 inhib
CC(C)c1nc(SCC(=O)c2ccccc2)c2c(=O)n(C)c(=O)n(C)c2n1,9,0.9,1,-2
CCOC(=O)Cn1c(CN(Cc2ccccc2)Cc2ccccc2)nc2c1c(=O)n(C)c(=O)n2C,99*,0,0.2,83*
CCC(CC)C(=O)Nc1cc(C)cc(C)c1,25,0.7,0.8,18
CC(=O)Oc1ccc(NC(=O)C2CCCCC2)c(C(=O)O)c1,5,0.9,1,-3
CC1=NOC(=O)/C1=C/c1ccc(N(C)C)cc1,3,1,1.1,-15
O=C(CN1CCC(C(=O)c2ccc3c(c2)OCCO3)CC1)NC1CCCC1,16,0.8,0.2,84*
O=C(Nc1ccc(-n2cnnn2)cc1)C1CCC1,39,0.6,0.5,51*
COc1ccc(CNC(C)C2COc3ccccc3O2)c(OC)c1 (configuration not stated),13,0.9,0.1,87*
